SMILES strings stand for the structures. Out of some 290,000 compounds screened, about 11,000 (3.8%) were called active.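 Rule for the calls: active = mean replicate inhibition above about 79%, with every replicate also reaching it (limit read from the data); inconclusive = only one of the two criteria met; inactive = mean below limit and not every replicate reaching it.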 Shown is part of a subset that was picked to be rich in actives.

Usually inhibition stands for the change of the read-out against control, counted positive when it falls.

The target in the assay is FAD-linked sulfhydryl oxidase ALR (Homo sapiens) (UniProt P55789). The experiment in a line: inhibitors of human ALR sulfhydryl oxidase, primary screen, biochemical, H2O2 detection, HRP-luminol luminescence, single point (AID 485317). To be noted: purified ALR, DTT oxidation, active compounds read high, concentration not given here.
Sequence of FAD-linked sulfhydryl oxidase ALR (Homo sapiens) (P55789 whole entry, looked up): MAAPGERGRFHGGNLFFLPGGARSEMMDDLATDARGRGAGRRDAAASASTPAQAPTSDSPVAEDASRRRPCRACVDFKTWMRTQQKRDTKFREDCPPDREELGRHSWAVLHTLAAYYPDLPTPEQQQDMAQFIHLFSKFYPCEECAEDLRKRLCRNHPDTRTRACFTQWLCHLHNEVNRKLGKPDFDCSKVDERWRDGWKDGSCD
For the molecule `COc1ccc(S(=O)(=O)N(C)C[C@@H]2Oc3ccc(NS(=O)(=O)c4cn(C)cn4)cc3C(=O)N([C@@H](C)CO)C[C@@H]2C)cc1`, the inhibition was 0.531% (inactive).

With `COc1ccc(OCCNC(=O)c2cc(C3CC3)nc3c2cnn3C(C)C)cc1`, the inhibition was -7.42% (inactive).

Take `COc1cc(/C=N/NC(=O)Cc2ccccc2)cc(OC)c1OC`: the inhibition is -4.39% (inactive).

As to `Cc1ccc(C)c2c1cc(C)c1nnc(SCC(=O)Nc3cccc(C(=O)O)c3)n12`, the inhibition is 3.23% (inactive).

On to `CC(C)NC(=O)NC(=O)COC(=O)c1ccc(NC(=O)CC#N)cc1`, for which the inhibition was 98.6% (active).

For the molecule `COc1cccc2sc(NNC(=O)c3nc4ccccc4s3)nc12`, the inhibition is 93.7% (active).

Take `COc1cc2ccccc2cc1C(=O)Nc1nc(C)c(C(C)=O)s1`: the inhibition was -3.67% (inactive).

Regarding `Cc1ccc(-c2nn(-c3cccc(F)c3)cc2CNCCc2ccncc2)o1`, the inhibition is -14.7% (inactive).

Regarding `Cc1ccc(-c2nc(CS(=O)(=O)CC(=O)NCc3ccc4c(c3)OCO4)c(C)o2)cc1`, the inhibition was -0.75% (inactive).

Take `CC(C)Oc1ccc(S(=O)(=O)N2CCOCC2)cc1NC(=O)C1CCCC1`: the inhibition is 0.587% (inactive).

As for `CCCCNc1c(-c2ccc(OC)c(Sc3ccc(OC)cc3)c2)nc2ccc(Cl)cn12`, the inhibition is -8.2% (inactive).

In the case of `Cc1ccc(NC2CCCN(C(=O)CCc3cn[nH]c3)C2)cc1C` (stereo not drawn), the inhibition is 98.7% (active).

With `O=C(Nc1cccc2c1CCCC2)c1ccc(F)cc1`, the inhibition is -21.6% (inactive).

For the molecule `CC(=NCc1ccco1)C1=C(O)c2ccccc2C1=O`, the inhibition was 2.24% (inactive).

On to `Oc1ccc(-c2nnc(Nc3ccccc3)c3ccccc23)cc1`, for which the inhibition is 98.8% (active).

As for `CCN(CC)CCCNC(=O)COc1ccc2oc3c(c2c1)CCCC3`, the inhibition was 83.3% (active).

As for `Cc1ccc(NNC(=O)C2CCC2)cc1C`, the inhibition is 98.5% (active).

`O=C(NC(=O)c1ccccc1)NC(=O)c1ccccc1`: the inhibition is 0.464% (inactive).

As to `CCOc1cc(/C=C2\SC(N3CCCC(C)C3)=NC2=O)ccc1O` (stereo not drawn), the inhibition is 98% (active).

For `O=C1C=CN2CCCC2CC1` (stereo not drawn), the inhibition is -8.59% (inactive).

Regarding `COc1ccc(C)cc1NC(=O)CSc1cccc[n+]1[O-]`, the inhibition was -22.2% (inactive).

`CCOc1ccc(/C=N/NC(=O)C(C)Sc2ccccn2)cc1OCC` (stereo not drawn): the inhibition is -8.94% (inactive).

As to `COc1cccc(C2=CC(=O)C[C@H](c3ccc(OC)c(OC)c3)C2)c1`, the inhibition was -2.35% (inactive).

As to `N#C/C(=C\c1ccc(-c2cccc([N+](=O)[O-])c2)o1)C(=O)NCCN1CCOCC1`, the inhibition is -9.22% (inactive).

For the molecule `CCC(O)C1CCN(Cc2cn(-c3ccc(OC)cc3)nc2-c2cccc(F)c2)CC1` (stereo not drawn), the inhibition was -36.1% (inactive).

For `COc1ccccc1NS(=O)(=O)c1ccc(C(=O)N2CCN(c3ccccc3O)CC2)cc1`, the inhibition is 30.3% (inactive).

Take `CCCCCOc1ccc(CSC2=NCCN2)cc1[N+](=O)[O-]`: the inhibition was 98.8% (active).

Regarding `CC(=O)C1=C(O)C(=O)N(c2ccc(S(N)(=O)=O)cc2)C1c1ccccc1F` (stereo not drawn), the inhibition was -0.498% (inactive).

`Cc1sc2ncnc(N3CCC(C(=O)Nc4ccc(F)cc4Cl)CC3)c2c1C`: the inhibition was 1.27% (inactive).

Consider `CCOc1ccc(C(=O)CCC(=O)Nc2ccncc2)cc1`, for which the inhibition was 2.23% (inactive).

Take `Cc1nc2ccccn2c(=O)c1NC(=O)c1cccs1`: the inhibition is -1.56% (inactive).

Regarding `Cc1ccc(C(=O)Nc2ccc3c(c2)OCCO3)cc1S(=O)(=O)N1CCOCC1`, the inhibition was -6.89% (inactive).

With `O=C(Nc1ccc(NC(=O)c2ccc3c(c2)OCO3)cc1)c1cccc(Cl)c1`, the inhibition was 4% (inactive).

On to `Cc1ccc(S(=O)(=O)NCCC(=O)NC2CCN(Cc3ccccc3)CC2)cc1`, for which the inhibition was 6.19% (inactive).

`COc1ccc(NS(=O)(=O)c2cc(NC(=O)c3ccc(S(=O)(=O)N(C)C)cc3)ccc2N2CCOCC2)cc1`: the inhibition was 0.706% (inactive).

As for `Cc1nc2ccccc2n1CC(=O)N/N=C/c1cccnc1`, the inhibition is -8.97% (inactive).

On to `CCN(CC(=O)NCc1cccs1)C(=O)c1ccc(OC)c(S(=O)(=O)N2CCOCC2)c1`, for which the inhibition was -4.54% (inactive).

With `COc1cccc2c(N/N=C/c3ccco3)cc(C)nc12`, the inhibition was 91.2% (active).

On to `COc1cc(S(=O)(=O)N2CCN(C(=O)C3CC3)CC2)ccc1NC(C)=O`, for which the inhibition was -5.34% (inactive).

Take `COc1ccc(NC(=O)C2CCCN(S(=O)(=O)c3cccc4cccnc34)C2)cc1OC` (stereo not drawn): the inhibition is -28.5% (inactive).

Consider `COc1cccc(N2CCN(C(=O)C3CCCN(S(=O)(=O)c4cnc[nH]4)C3)CC2)c1` (stereo not drawn), for which the inhibition was 98.9% (active).

Consider `CN(Cc1cccs1)C(=O)CN1C(=O)c2ccccc2S1(=O)=O`, for which the inhibition is 1.6% (inactive).

`C[C@H]1COC(=O)[C@H](CC(=O)OC(C)(C)C)C/C=C\C[C@@H](CC(=O)N[C@H](CO)Cc2ccccc2)C(=O)N1`: the inhibition is 1.44% (inactive).

As to `COCCn1c(C)cc(C(=O)COC(=O)CNC(=O)c2ccco2)c1C`, the inhibition was 0.463% (inactive).

Turning to `Cc1cc(SCC(=O)c2ccccc2)nc(SCC(=O)c2ccccc2)n1`, the inhibition is 1.19% (inactive).

Regarding `CCOc1cccc(/C=N/NC(=S)NCCN2CCOCC2)c1O`, the inhibition is 49.2% (inactive).

Turning to `CC(C)(C)OC(=O)C[C@@H]1C/C=C\C[C@@H](CC(=O)N[C@@H](CO)Cc2ccccc2)C(=O)N2CCC[C@H]2COC1=O`, the inhibition is -8.71% (inactive).

For `CCC(c1nnc(SCC(=O)NNC(=O)c2ccccc2)n1Cc1ccccc1)N(C)C` (stereo not drawn), the inhibition is -1.21% (inactive).

For `COc1ccc(/C=N/NC(=O)c2cccc(C(F)(F)F)c2)cc1`, the inhibition was -3.29% (inactive).

For `COCCNc1nnc(SCC(=O)NNC(=O)c2ccco2)s1`, the inhibition is -2.35% (inactive).

As for `Cc1ccc(SCC(=O)Nc2nncs2)cc1`, the inhibition is -6.08% (inactive).

Take `Cc1cccc(C(=O)NCCCN(C)CCCNC(=O)c2cccc(C)c2)c1`: the inhibition is -2.47% (inactive).

As to `COc1ccc(OCC(=O)NNC(=O)c2ccc(-c3ccccc3)cc2)cc1`, the inhibition is 1.13% (inactive).

The record behind these values is PubChem BioAssay AID485317 (Broad Institute, 2010).
